Shown are actives, neighbours in structure and some others; about 2.8% of the full set was active somewhere.
HIF act – HIF pathway transcriptional activators, primary screen, cell-based, U2OS HRE-luciferase, luminescence; U2OS HRE-luciferase reporter; normalized: DMSO 0%, desferrioxamine 100%; activation, % at 7.5 µM (by protocol); 300,000 tested, 0.32% active;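 active means mean activation of at least 10% of the iron chelator positive control signal, with at least half of replicates also reaching 10%; inconclusive means mean and replicate majority disagree about reaching 10%; inactive means mean and most replicates under 10%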
pCIP destab – p/CIP-EGFP fusion destabilizers, primary screen, fluorescence, F442A cells. 290,000 tested, 0.01% active. Q05BA5. AID 1984, 2009. decrease of EGFP signal, % at 10 µM. 16 h;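 active means EGFP signal decrease of at least 30% at 10 µM or well 3 SD below plate mean, unless failing retest; inactive means the rest, including hits failing retest or dose response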
Target sequence (Q05BA5 1-1403): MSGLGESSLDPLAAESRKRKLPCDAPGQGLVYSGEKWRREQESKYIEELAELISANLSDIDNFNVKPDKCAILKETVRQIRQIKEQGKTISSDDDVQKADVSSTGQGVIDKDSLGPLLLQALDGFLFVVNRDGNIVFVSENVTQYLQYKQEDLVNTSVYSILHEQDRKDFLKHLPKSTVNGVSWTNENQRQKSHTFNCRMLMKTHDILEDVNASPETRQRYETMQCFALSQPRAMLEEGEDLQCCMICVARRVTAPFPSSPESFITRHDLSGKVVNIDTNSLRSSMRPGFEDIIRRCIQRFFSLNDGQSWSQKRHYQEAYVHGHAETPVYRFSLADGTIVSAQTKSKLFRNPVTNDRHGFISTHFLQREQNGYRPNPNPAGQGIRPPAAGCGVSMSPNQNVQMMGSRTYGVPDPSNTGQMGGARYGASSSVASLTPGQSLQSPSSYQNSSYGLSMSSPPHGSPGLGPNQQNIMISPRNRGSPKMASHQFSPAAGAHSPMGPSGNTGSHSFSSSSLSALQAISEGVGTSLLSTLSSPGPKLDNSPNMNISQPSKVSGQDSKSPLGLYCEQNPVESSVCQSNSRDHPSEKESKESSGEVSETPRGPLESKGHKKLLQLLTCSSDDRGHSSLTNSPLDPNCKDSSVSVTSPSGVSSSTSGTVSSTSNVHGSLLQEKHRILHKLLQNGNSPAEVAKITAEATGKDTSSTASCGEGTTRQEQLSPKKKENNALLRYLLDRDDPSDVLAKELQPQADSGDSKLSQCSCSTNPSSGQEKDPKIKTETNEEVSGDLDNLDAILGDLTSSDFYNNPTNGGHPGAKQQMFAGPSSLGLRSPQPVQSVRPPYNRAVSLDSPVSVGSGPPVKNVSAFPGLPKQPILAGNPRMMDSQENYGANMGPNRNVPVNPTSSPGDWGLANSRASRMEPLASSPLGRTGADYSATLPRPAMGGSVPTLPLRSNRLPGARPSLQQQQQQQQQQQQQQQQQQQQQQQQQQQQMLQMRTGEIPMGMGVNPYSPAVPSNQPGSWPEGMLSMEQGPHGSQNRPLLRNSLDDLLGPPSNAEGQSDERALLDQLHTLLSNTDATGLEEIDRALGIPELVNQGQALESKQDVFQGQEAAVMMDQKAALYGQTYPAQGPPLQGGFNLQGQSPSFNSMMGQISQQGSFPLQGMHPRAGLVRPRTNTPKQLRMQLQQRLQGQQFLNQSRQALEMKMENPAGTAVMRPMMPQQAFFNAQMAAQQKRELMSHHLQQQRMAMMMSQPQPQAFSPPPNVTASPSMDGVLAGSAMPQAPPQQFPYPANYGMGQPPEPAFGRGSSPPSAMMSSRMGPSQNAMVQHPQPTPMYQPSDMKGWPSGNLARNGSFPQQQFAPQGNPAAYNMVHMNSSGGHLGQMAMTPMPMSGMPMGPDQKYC
AHR activator – AHR activators, primary screen, cell-based, luminescence, luciferase reporter, human; Aryl hydrocarbon receptor (Homo sapiens), P35869; AHR-responsive luciferase reporter cells; activation, % at 5 µM; 320,000 tested, 2.5% active; AID 2796, 2010; in the data active means activation above about 47%;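 further: 0% = vehicle wells and 100% = reference agonist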
PolyA inhibitor – polyadenylation inhibitors in yeast reporter cells, primary screen, luminescence, S. cerevisiae; 300,000 tested, 0.02% active; activity score, % at 12 µM; S. cerevisiae SKY197-pL101 polyadenylation reporter, beta-gal luminescence; efflux-impaired pdr1/pdr3 knockout yeast; score 100 = 6 SD above DMSO;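 active means lowest replicate activity score at least 50, where 100 means six control SD above control mean; inconclusive means lowest score under 50 but half or more replicates reach 50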;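 further: yeast exposed to compound for 9 h at 30 °C; higher score means more reporter readthrough which indicates perturbed polyadenylation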
Platelet DG rel – inhibitors of platelet dense granule secretion, primary screen, cell-based, MLPCN, human platelets; human platelet-rich plasma, SFLLRN dense granule ATP release, luminescence; inhibition, %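 (compounds screened at 7.5 µM in platelet-rich plasma)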; 300,000 tested, 0.22% active; AID 1663, 2009;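 active means mean replicate score, as percent of positive control, at or above 50; inconclusive means mean below 50 but at least one replicate at or above 50; inactive means mean and every replicate below 50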
* marks the source's active call; other numbers are inactive results; ? = inconclusive; nt = no result given.

SMILES	HIF act	pCIP destab	AHR activator	PolyA inhibitor	Platelet DG rel
CC(=O)c1ccc(N(CC(=O)NC2CCCCC2)C(=O)CNC(=O)c2ccco2)cc1	-0.2	3.1	1.0	15.6	3.1
c1cnc2nc(-c3ccc4c(c3)OCO4)cn2c1	2.9	-21.5	64.4*	27.8	6.0
CC(=O)Nc1cccc(NC(=O)CSc2nnnn2-c2ccc3c(c2)OCO3)c1	nt	-14.1	nt	nt	nt
O=C(N/N=C/c1cc([N+](=O)[O-])ccc1O)c1cccc2cc[nH]c12	27.5*	-8.7	6.4	27.1	1.3
CCC(=O)N1CCc2cc(S(=O)(=O)NCCC(=O)NC3CCCCCC3)ccc21	-0.5	2.9	0.9	-11.8	3.9
CCOC(=O)N1CCC(NS(=O)(=O)c2cc(Br)cc3c2N(C(=O)CC)CC3)CC1	-0.1	-8.1	-0.4	11.6	-0.5
CN(C)c1ccc(/C=C/c2ccc3ccccc3n2)cc1	-4.1	-30.0	7.9	18.3	97.4*
COc1ccc(NC(=O)c2oc3ccccc3c2NC(=O)c2ccco2)c(OC)c1	0.2	7.1	45.2	0.8	-3.0
CC(NC(=O)C12CC3CC(CC(O)(C3)C1)C2)c1ccc(Cl)cc1Cl (centres undefined)	16.0*	-10.4	0.5	-3.4	9.7
Cc1cc(CNC(=O)Nc2ccc3c(c2)OCO3)nn1C	1.2	-19.9	12.1	nt	-11.7
Cc1ccccc1N=Nc1c(C)[nH]n(-c2ccccc2)c1=O	nt	-1.2	nt	nt	nt
CSc1ccc(/C=C/c2cc(=O)c3ccccc3[nH]2)cc1	1.6	-9.3	56.0*	9.4	5.8
CC(=O)Cn1c(=O)c2c(nc3n2CCCN3Cc2ccccc2)n(C)c1=O	35.1*	-9.5	0.1	7.3	16.1
COc1ccc(-c2cn[nH]c2-c2ccc(OCc3ccc([N+](=O)[O-])cc3)cc2O)cc1	2.7	-9.2	51.1*	2.4	-5.4
COc1cc(C)nc(NC(=O)NC(=O)c2ccc(C(F)(F)F)cc2)n1	-0.4	-21.1	0.9	0.7	-1.5
Cc1ccc(-c2[nH]ncc2/C=N/n2c(C)nc3ccccc3c2=O)cc1	-0.1	-2.6	61.2*	10.4	3.6
Cc1ccc(S(=O)(=O)N2CCC(C(=O)OCC(=O)N(C)C3CCS(=O)(=O)C3)CC2)cc1C (centres undefined)	-0.2	nt	-3.5	-5.5	2.2
COc1ccc(NC(=O)c2ccccc2C)cc1	-4.1	8.7	-0.1	-5.4	6.5
COCc1nnc(NC(=O)c2cc(Cl)ccc2OC)s1	877.5*	-5.0	28.0	-14.4	7.9
Cc1ccc(NC(=O)c2sc3nc4c(c(-c5ccco5)c3c2N)CCC4)cc1	-0.5	-3.2	60.3*	2.2	0.8
O=C(Nc1ccnc(-c2ccncc2)n1)C1CC1	0.1	7.1	52.0*	-7.6	3.5
O=C1CCCN1CCC(=O)N1CCCC(CO)(Cc2ccccc2)C1 (centres undefined)	2.4	6.2	6.0	-3.9	-17.4
Cc1cc(C)nc(N/N=C/c2cn[nH]c2-c2ccccc2)n1	0.0	-3.6	67.4*	3.8	-21.8
CC(C)(C)C(=O)/C=C(N)/C=C/c1ccccc1	3.1	-0.2	14.2	1.7	-2.5
COC(=O)c1c(NC(=O)c2nc3ccccc3s2)sc2c1CCN(C(C)=O)C2	nt	-9.7	39.8	nt	nt
SMILES	HIF act	pCIP destab	AHR activator	PolyA inhibitor	Platelet DG rel
O=C(N/N=C/c1cccs1)c1cc(-c2cccc3ccccc23)n[nH]1	3.3	-21.6	48.1*	3.3	10.7
O=C(CCc1ccccc1)Nc1ccnn1C1CCN(C/C=C/c2ccccc2)CC1	434.5*	-0.5	3.9	6.6	-2.4
Cc1nc(NC(=O)c2ccccc2)sc1-c1csc(Nc2ccc(Cl)cc2Cl)n1	1.4	-10.9	42.6	-6.7	15.5
Cc1ccsc1CNc1ncnc2ccc(-c3c(C)noc3C)cc12	nt	nt	55.9*	nt	nt
COc1ccc(O)c(-c2cc(-c3cccc(Br)c3)n[nH]2)c1	2.4	-10.7	63.5*	6.6	0.5
Cc1ccccc1NC(=O)CN(C)S(=O)(=O)c1ccc(-c2ccc(=O)[nH]n2)s1	519.2*	-5.5	6.5	2.1	-14.6
CCOc1cc(C(=O)NCCCn2ccnc2)cc(OCC)c1OCC	-0.3	-3.0	49.8*	3.0	13.2
Nc1c(Cl)ncnc1N/N=C/c1ccc(O)cc1	0.2	-1.2	19.9	-0.2	71.9*
Cc1cc(CNC(=O)c2cccc(OC3CCN(S(=O)(=O)N(C)C)CC3)c2)on1	5.1	8.9	7.0	2.2	9.6
COc1cccc(C(=O)N/N=C(/CCC(=O)O)c2ccccc2)c1	0.5	-7.1	22.2	4.5	7.9
O=C1/C(=C\Nc2ccc(Cl)cc2)CCN1c1ncccn1	2.4	-6.5	51.7*	1.1	9.9
CCCCn1nc(C(=O)N(C)CC(=O)Nc2ccc(F)c(F)c2F)ccc1=O	nt	nt	3.1	nt	nt
Clc1ccccc1CSc1ncn(-c2ccccc2)n1	1.8	5.6	67.9*	-45.7	-1.7
COc1cccc(/C=N/NC(=O)C(=O)Nc2ccccc2OC(F)(F)C(F)F)c1O	26.0*	-2.2	6.8	-6.9	-2.7
CC(=O)c1cc(Cl)ccc1OC(=O)c1ccco1	-0.1	-16.3	16.2	2.2	-2.6
CCOc1ccc(OCCn2nnc3ccccc3c2=O)cc1	2.7	7.0	1.1	4.6	5.4
CCC(=O)Nc1ccc2oc(-c3cccc(C)c3)nc2c1	nt	9.7	-3.6	nt	nt
CC(=O)Oc1ccc2c(=O)c(-c3nc4ccccc4s3)coc2c1	-3.7	-15.9	18.1	8.9	60.6*
Cn1c(=O)n(CCc2ccccc2)c(=O)c2c1nc1n2CCN1Cc1ccco1	0.1	-16.1	66.4*	-19.5	-0.8
O=C(NCc1ccccn1)Nc1cccc(F)c1	1.0	-5.1	9.0	0.0	28.4
S=C(Nc1ccc2cn[nH]c2c1)Nc1ccc(Cl)cc1Cl	4.2	19.1	24.2	-16.1	0.8
COc1ccccc1NC(=O)CC1Nc2ccccc2NC1=O (centres undefined)	0.7	-5.9	56.3*	6.4	-3.8
O=C(Nc1ccc(F)cc1)c1c(Cl)nc2ccccn12	0.7	-9.1	57.6*	-12.4	0.3
CC(=O)Nc1ccc(S(=O)(=O)Nc2nc3ccccc3nc2N2CCc3ccccc3C2)cc1	1.8	1.8	53.6*	4.5	4.8
Nc1ccc2c(c1)OCCOCCOCCOCCOCCO2	-1.0	13.8	-0.6	15.8	0.5
SMILES	HIF act	pCIP destab	AHR activator	PolyA inhibitor	Platelet DG rel
O=C(NNC(=S)Nc1ccc(Cl)cc1)c1ccccc1OC(F)F	0.5	2.2	103.8*	-7.6	-2.1
O=C(Nc1cc2c3c(c1)CC(=O)N3CCC2)c1ccc(F)cc1	-1.0	nt	47.0*	16.1	-0.9
Cn1cncc1C#Cc1ccc2cc(CCCO)oc(=O)c2c1	nt	nt	18.4	nt	nt
O=C(C1CC1)N1CCN(S(=O)(=O)c2ccc3c(c2)OCCO3)CC1	-0.4	1.9	55.0*	12.4	-0.4
O=C1/C(=C/c2cccnc2)CCc2c1[nH]c1ccccc21	8.0	-6.8	72.8*	-23.4	-11.2
CCNC(=S)N/N=C(\C)c1cc2ccccc2o1	0.6	1.8	36.1	-12.7	-1.0
Fc1cccc(CNc2ncnc3cc(Cl)ccc23)c1F	-0.7	0.6	48.5*	-11.4	-0.7

Compound activity as filed in PubChem BioAssay.
